Holding throughout (experiment): NCI-60 one-dose screen, 48 h (100 = growth as untreated, 0 = no growth, -100 = all killed)
Holding throughout (settings): 10 µM unless noted

In assay [1] the test system is NCI-H23 lung.
For assay [2], the system named is NCI-H226 lung.
Assay [3] deals with NCI-H322M lung.
Assay [4] concerns HOP-62 NSCLC.
Assay [5] has as its system NCI-H460 lung.
The subject of assay [6] is NCI-H522 lung.
Assay [7] relates to 786-0 renal.
Assay [8] has as its system COLO 205 colon.
Assay [9] relates to DU-145 prostate.
The subject of assay [10] is K-562 leukemia.
Assay [11] relates to MALME-3M melanoma.
For assay [12], the system named is MDA-MB-231 breast.
Assay [13] concerns RXF 393 renal.
The subject of assay [14] is SF-268 CNS.
Assay [15] has as its system SF-295 CNS.
Assay [16] concerns SF-539 CNS.
Assay [17] deals with UACC-257 melanoma.
Assay [18] has as its system M14 melanoma.
In assay [19] the test system is HOP-92 NSCLC.
In assay [20] the test system is A549/ATCC NSCLC.

Several values for one entry are separate records, joined by “and”; a condition that tells them apart may be missing. Equal entries are not always repeated. This is part of a sample that, as a whole, favours compounds with a hit. Of some 83,000 tested, about 20% had one in any assay.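 Results are percent growth after 48 hours of single-concentration exposure. 100 means growth as in untreated cells, lower positive values show inhibition; negative values down to -100 show cell death.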 Activity calls are given as the source filed them. The calls were made as follows: active = growth percent below 10; inactive = the rest.

As for `Nc1ncnc2c1ncn2C1CC(O)C(CO)O1` (stereo not given), the growth in assay [1] is 106% (inactive) and 112% (inactive); in assay [2], 101% (inactive) and 105% (inactive); in assay [3], 155% (inactive) and 112% (inactive); in assay [4], 109% (inactive) and 105% (inactive); in [5] it was 102% (inactive) and 124% (inactive); in assay [6], 142% (inactive) and 100% (inactive). The growth is 101% (inactive) and 105% (inactive) in assay [7]; 116% (inactive) and 107% (inactive) in assay [8]; 125% (inactive) and 118% (inactive) in [9]; 116% (inactive) and 96.6% (inactive) in [10]; 220% (inactive) and 110% (inactive) in assay [11]; 112% (inactive) and 119% (inactive) in assay [12]. The growth in [13] is 109% (inactive); in assay [14], 116% (inactive) and 107% (inactive); in assay [15], 82.6% (inactive) and 95% (inactive); in assay [16], 89.6% (inactive) and 121% (inactive); in assay [17] it was 102% (inactive); in assay [18] it was 113% (inactive) and 103% (inactive).

On to `Cc1ccc(-c2noc(CC(=O)c3ccc([N+](=O)[O-])cc3)n2)cc1`, for which the growth is 95.9% (inactive) in assay [1]; 92.9% (inactive) in [2]; 105% (inactive) in assay [3]; 103% (inactive) in assay [5]; 101% (inactive) in [19]; 95.2% (inactive) in assay [6]. Moreover, the growth in assay [20] is 94.6% (inactive); in [7] it was 99.6% (inactive); in assay [8], 109% (inactive); in assay [9], 101% (inactive); in assay [10] it was 89.1% (inactive); in assay [11], 110% (inactive). For the same compound, the growth is 104% (inactive) in assay [12]; 102% (inactive) in assay [13]; 95.6% (inactive) in assay [14]; 99% (inactive) in [15]; 98.2% (inactive) in assay [16]; 107% (inactive) in assay [17]. The growth in [18] was 96.5% (inactive).

For `CCOC(=O)Nc1ccc2c(c1)/C(=N\NC(N)=S)c1ccccc1-2`, the growth in [1] was 44.3% (inactive) and 62.6% (inactive); in assay [3], 83.8% (inactive) and 94.9% (inactive); in [4] it was 74.7% (inactive) and 77.6% (inactive); in assay [5], 52% (inactive) and 58.4% (inactive); in assay [19] it was 71.1% (inactive); in [6], 76.9% (inactive). The growth is 60% (inactive) and 57.6% (inactive) in assay [20]; 28% (inactive) and 53.7% (inactive) in assay [7]; 63.3% (inactive) and 88.3% (inactive) in [8]; 64.1% (inactive) and 84.3% (inactive) in [9]; 33.9% (inactive) in assay [10]; 89.4% (inactive) in assay [11]. Further, the growth in assay [12] was 32.7% (inactive) and 47.6% (inactive); in assay [13] it was 8.9% (active) and 12.6% (inactive); in assay [14], 78.6% (inactive) and 85.7% (inactive); in assay [15] it was 3.9% (active) and 30% (inactive); in assay [16] it was 13.8% (inactive) and 31% (inactive); in [17] it was 41.9% (inactive) and 91.3% (inactive). The growth in assay [18] is 42% (inactive) and 61.6% (inactive).

`O=C1C2=C(C(=O)c3ccccc31)C(O)(S(=O)(=O)O)C(O)(S(=O)(=O)O)C1N=CC=CC21` (stereo not given): the growth was 31.8% (inactive) and 20.8% (inactive) in assay [1]; 57% (inactive) and 68.1% (inactive) in assay [2]; 44.8% (inactive) and 16.8% (inactive) in [3]; 42.1% (inactive) and 41.9% (inactive) in assay [4]; 12.2% (inactive) and 4.17% (active) in assay [5]; 24.8% (inactive) and -11.8% (active) in assay [6]. The growth in [20] was 35.8% (inactive) and 22.1% (inactive); in assay [7], 32.7% (inactive) and 20.3% (inactive); in [8] it was 50.3% (inactive); in assay [9] it was 64.2% (inactive) and 48% (inactive); in assay [10] it was 13.5% (inactive) and 40% (inactive); in assay [11], 73% (inactive) and 62.1% (inactive). The growth is 58.3% (inactive) and 47.6% (inactive) in assay [12]; 76.7% (inactive) and 58.1% (inactive) in assay [13]; 52.2% (inactive) and 36.5% (inactive) in [14]; 6.52% (active) and 15.4% (inactive) in assay [15]; 25.4% (inactive) and 20.8% (inactive) in assay [16]; 71.4% (inactive) and 35.3% (inactive) in assay [17]. Also, the growth in assay [18] was 42.9% (inactive).

For the origin of these results see PubChem BioAssay (NCI).
